From PubChem BioAssay (EPA / NIEHS)
Calls of active or inactive are those of the source. The calls were made as follows: active = hit-call score of the fitted dose curve at least 0.9, where 1 is the maximum; inactive = score below 0.9.

read-out: Monocyte Chemoattractant Protein-1 (MCP1), CCL2 (gene 6347); test: BSK_4H_MCP1: BioMAP Diversity Plus: 4H Assay for Monocyte Chemoattractant Protein-1 (MCP1) Biomarker Activity (AID 2283018); details: primary human endothelial cells (HUVEC); actives raise or lower the signal
Method: BSK_4H is a cell-based, multiplexed-readout assay that uses umbilical vein endothelium, a human vascular primary cell, with measurements taken at 24 hours after chemical dosing in a 96-well plate.BSK_4H_MCP1 is an assay component measured in the BSK_4H assay. It measures MCP-1 antibody related to regulation of gene expression using ELISA technology.Data from the assay component BSK_4H_MCP1 was analyzed into 1 assay endpoint. This assay endpoint, BSK_4H_MCP1, was analyzed with bidirectional fitting relative to DMSO as the negative control and baseline of activity. Using a type of binding reporter, gain or loss-of-signal activity can be used to understand changes in the signaling as they relate to the gene CCL2. Furthermore, this assay endpoint can be referred to as a primary readout, because this assay has produced multiple assay endpoints where this one serves a signaling function. To generalize the intended target to other relatable targets, this assay endpoint is annotated to the cytokine intended target family, where the subfamily is chemotactic factor.
The levels of cell surface (or secreted, indicated by the prefix "s") biomarker endpoints were measured by ELISA. Overt cytotoxicity to cells in confluent adherent cultures (all systems other than the BT system) was assessed by measuring total protein levels using sulforhodamine B (SRB) staining in parallel cultures at the time of biomarker measurements, indicated as SRB endpoints. For proliferation assays for adherent cell types, individual cell types are cultured at sub-confluence and relative cell numbers quantified by SRB staining at time points optimized for each system (48 h: 3C and CASM3C systems; 72 h: BT and HDF3CGF systems; 96 h: SAg system). SRB was performed by staining cells with 0.1% SRB after fixation with 10% TCA and reading wells at 560 nm.Viability and proliferation of PBMC (T cells) was quantified by Alamar Blue reduction for the SAg and BT systems. For PBMC viability (referred to as PBMC Cytotoxicity within the assay endpoint names), cells were plated (75,000/well in a 96-well plate) and then chemical samples added for 1 h before addition of activators, SEB and TSST-1 (20 ng/mL final concentration each). Cells were incubated for 90 h. Then, Alamar Blue (20 uL/well) (Invitrogen, Cat DAL1100) was added for 6 h, and the plates were read with a fluorescence microplate reader at 546/580 nm (excitation/emission). For PBMC proliferation, cells were plated and activated as above but incubated for only 16 h prior to addition of Alamar Blue. Plates were read after 6 h.

| Compound | outcome | AC50 |
| --- | --- | --- |
| O=C(NS(=O)(=O)/C=C/c1cccs1)c1ccc(F)cc1Br | inactive |  |
| N[C@@H](Cc1c[nH]c2ccccc12)C(=O)O | inactive |  |
| O=C1O[C@H]([C@H](O)CO)C(O)=C1O | inactive |  |
| O=C(Oc1ccccc1)c1cccc(C(=O)Oc2ccccc2)c1 | inactive |  |
| CC(C)OC(=O)C(C)(C)Oc1ccc(C(=O)c2ccc(Cl)cc2)cc1 |  | 25.3 µM (active) |
| CN(C)C(=O)NC1(c2ccccc2)CCN(CC[C@@]2(c3ccc(F)c(F)c3)CN(C(=O)c3ccccc3)CCO2)CC1 | inactive |  |
| CCCCC(CC)COC(=O)CCCCCCCC(=O)OCC(CC)CCCC (stereo not given) | inactive |  |
| CC1(C)C(=O)NC(=O)N1CO | inactive |  |
| S=c1[nH]c2ccccc2s1 | inactive |  |
| CCN(CC)CCOc1ccc(C(=C(Cl)c2ccccc2)c2ccccc2)cc1 |  | 9.04 µM (active) |
| CCCCCCCC(=O)OC | inactive |  |
| CC(COCC(C)OC(=O)c1ccccc1)OC(=O)c1ccccc1 (stereo not given) | inactive |  |
| CCc1nc(N)nc(N)c1-c1ccc(Cl)cc1 | inactive |  |
| CN(C)CCCN(C)CCCN(C)C | inactive |  |
| CCCCCCCCCC[N+](C)(C)[O-] | inactive |  |
| NCCOCCOCCN | inactive |  |
| CCCC(=O)O | inactive |  |
| O=C(N[C@@H](c1ccccc1)[C@@H]1CCCCN1)c1cccc(C(F)(F)F)c1Cl | inactive |  |
| Cc1ccc(C(C)(C)C)c(O)c1 | inactive |  |
| Cc1cc(Cc2ccc(N)c(C)c2)ccc1N | inactive |  |

| Compound | outcome | AC50 |
| --- | --- | --- |
| Cn1cnc2c1c(=O)[nH]c(=O)n2C | inactive |  |
| CC(=O)OCC(COC(C)=O)OC(C)=O | inactive |  |
| CC(C)c1cccc(C(C)C)c1 | inactive |  |
| CC(=O)O[C@]1(C(C)=O)CC[C@H]2[C@@H]3C=C(Cl)C4=CC(=O)[C@@H]5C[C@@H]5[C@]4(C)[C@H]3CC[C@@]21C | inactive |  |
| CC(C)NCC(O)c1ccc(O)c(O)c1 (stereo not given) | inactive |  |
| CCCCCCCCCCCCCCCCO | inactive |  |
| C=CCCCCCCCCCCCC | inactive |  |
| CCCCCCCCCCCCCCOS(=O)(=O)O | inactive |  |
| O=[Si]=O | inactive |  |
| CS(=O)(=O)c1ccc([C@@H](C[C@H]2CCC(=O)C2)C(=O)Nc2cnccn2)cc1Cl | inactive |  |
| O=C(O)c1[nH]n(-c2ccc(S(=O)(=O)O)cc2)c(=O)c1N=Nc1ccc(S(=O)(=O)O)cc1 | inactive |  |
| CC(=O)O | inactive |  |
| CCc1cc(C2=C(C(=O)O)N(c3ccccc3C(F)(F)F)S(=O)(=O)c3ccccc32)cc2c1OCO2 | inactive |  |
| Oc1ccc(O)cc1 | inactive |  |
| Oc1ccccc1O | inactive |  |
| CCCCCCC(CCCCCCCCCCC(=O)OCC(COC(C)=O)OC(C)=O)OC(C)=O (stereo not given) | inactive |  |
| COc1ccc(C(=O)Nc2nc3ccccc3c(NCc3ccccc3)c2C#N)cc1 | inactive |  |
| NC1CCCCC1 | inactive |  |
| O=C1c2c(O)cccc2Cc2cccc(O)c21 | inactive |  |
| CO[C@@H]1COCC[C@@H]1N[C@@H]1CC[C@@](C(=O)N2CCc3ncc(C(F)(F)F)cc3C2)(C(C)C)C1 | inactive |  |
